Target: C-X-C chemokine receptor type 6 (Homo sapiens) (UniProt O00574)
Assay: antagonism of CXCR6 versus CXCR5 signaling – cell-based, CHO-K1 PathHunter beta-arrestin, luminescence, set 4, selectivity assay for CXCR6 antagonist project, profiling panel (AID 651919)
Conditions: run 3, at 79 µM (top of the series)

Chain of C-X-C chemokine receptor type 6 (Homo sapiens) (O00574 whole entry, looked up): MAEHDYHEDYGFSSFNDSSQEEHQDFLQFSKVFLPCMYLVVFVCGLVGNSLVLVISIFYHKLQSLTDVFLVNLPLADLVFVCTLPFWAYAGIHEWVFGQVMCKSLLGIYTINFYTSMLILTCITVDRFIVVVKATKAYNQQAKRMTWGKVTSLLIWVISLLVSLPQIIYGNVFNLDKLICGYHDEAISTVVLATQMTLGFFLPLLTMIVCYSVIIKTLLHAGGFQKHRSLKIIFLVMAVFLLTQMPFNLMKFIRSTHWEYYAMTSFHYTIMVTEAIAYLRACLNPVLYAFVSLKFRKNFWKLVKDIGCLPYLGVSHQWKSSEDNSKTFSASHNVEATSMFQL

SMILES | inhibition
COc1cc(C(=O)NC2CC3CCCC(C2)N3CC(=O)Nc2ccccc2)cc(OC)c1OC (configuration not stated) | 92.7%
COc1cc(C(=O)NC2CC3CCCC(C2)N3CC(=O)Nc2ccccc2Cl)cc(OC)c1OC (configuration not stated) | 99.1%
